Source: PubChem BioAssay
D2 antag – D2 dopamine receptor (human) antagonism; P14416; HEK293 TREx D2 cells, calcium flux, dopamine EC80; inhibition, % at 10 µM; 340,000 tested, 2% active; in the data active = inhibition above about 30%; inactive = below that, where a call was filed; also: 0% is about no effect
Target sequence (P14416 whole entry, looked up): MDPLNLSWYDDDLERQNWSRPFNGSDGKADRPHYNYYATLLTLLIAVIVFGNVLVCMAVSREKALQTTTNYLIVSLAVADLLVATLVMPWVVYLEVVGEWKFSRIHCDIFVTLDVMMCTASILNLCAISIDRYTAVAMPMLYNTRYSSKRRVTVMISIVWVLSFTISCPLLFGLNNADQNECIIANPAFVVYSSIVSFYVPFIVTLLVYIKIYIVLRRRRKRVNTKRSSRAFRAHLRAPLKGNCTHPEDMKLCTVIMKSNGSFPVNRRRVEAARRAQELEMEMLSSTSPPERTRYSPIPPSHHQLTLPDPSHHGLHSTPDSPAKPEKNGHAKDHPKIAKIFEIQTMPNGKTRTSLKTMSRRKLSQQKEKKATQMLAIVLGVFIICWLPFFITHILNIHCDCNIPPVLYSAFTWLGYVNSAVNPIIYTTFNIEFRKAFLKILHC
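Overnight-induced (tetracycline, 30 C) HEK293 T-REx cells carrying force-coupled D2 receive a no-wash calcium dye, then compound, then EC80 dopamine at 180 s; signals are read kinetically throughout.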
D2 ag-1 – agonists of human D2 dopamine receptor; 340,000 tested, 0.53% active; AID 485358; activation, % at 2 µM; HEK293 T-REx D2 cells, calcium flux agonist mode;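 active = activation over 3 SD above normal in the single-dose calcium agonist read, cut at about 30% in these data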; also: 0% is about no effect
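Agonism scored from kinetic calcium signal (1 read/sec, 180 s) following compound pin transfer, after a 10 s baseline. Cells: HEK293 Trex line expressing inducible D2 receptor coupled to calcium, dye-loaded after overnight culture at 30 C.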
D2 ag-2 – agonists of human D2 dopamine receptor (beta-arrestin). P14416. DiscoveRx PathHunter D2 beta-arrestin, luminescence, 90 min; 100% = 57 uM dopamine signal. activation, % (concentration not given with the values). 360,000 tested, 0.084% active; in the data active = activation above about 40%; inconclusive = between about 15% and that limit
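Agonist mode: compounds alone added to overnight-plated D2 PathHunter cells for 90 min at 37 C, with 57 uM final dopamine (EC100) defining full response. Beta-arrestin recruitment detected by chemiluminescent reagent, read after 1 h at ambient temperature.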
D2 PAM-1 – potentiates the human D2 dopamine receptor allosterically. P14416. AID 624464. 360,000 tested, 0.23% active. DiscoveRx D2 beta-arrestin cells, luminescence, 90 min; 100% = 57 uM dopamine signal. potentiation, % (concentration not given with the values); in the data active = potentiation above about 50%; inconclusive = mostly about 30% to 49%
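PathHunter beta-arrestin assay in DiscoveRx D2 cells. Compounds were added with an EC20 of dopamine (50 nM final) for 90 min at 37 deg C. Luminescence was read 1 h after detection reagent, with 57 uM dopamine as the EC100 control.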
Apoferritin bind – candidate novel general anesthetic via apoferritin binding | apoferritin/1-aminoanthracene competitive binding, fluorescence | Potency, µM (series often up to 77.5 µM), inactives show top-dose activity change, negative = displacement, actives largely listed as inhibitors | 350,000 tested, 0.074% active; also: potency is read from the fitted curve at half-maximal effect; % is scaled to controls: 0 for no effect and ±100 for the full control effect; nearly all actives have a fitted effect of over 20% in size
Target sequence (P02791 2-175 limits assumed): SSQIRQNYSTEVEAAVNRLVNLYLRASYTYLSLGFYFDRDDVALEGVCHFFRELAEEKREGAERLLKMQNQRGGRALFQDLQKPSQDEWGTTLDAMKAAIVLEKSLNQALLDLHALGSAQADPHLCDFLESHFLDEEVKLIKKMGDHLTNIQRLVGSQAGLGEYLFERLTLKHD
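10 uM apoferritin + 50% sat. 1-AMA, PBS; cpd 10 min RT; Ex380/Em535 endpoint; normalized to free probe vs complex; 4-param Hill fit; propofol titration as pos. ctrl.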
D2 PAM-2 – positively modulates the human D2 dopamine receptor allosterically. P14416. HEK293 T-REx D2, calcium flux, EC20 dopamine potentiation. potentiation, % at 10 µM. 340,000 tested, 0.34% active. AID 485347;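 active = potentiation over 3 SD above the plate norm, cut at about 30% in these data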; also: 0% is about no effect
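Potentiation of an EC20 dopamine calcium response measured kinetically over 180 s, after a preceding 180 s compound-only read flagging agonists. Cells: inducible Hek293 Trex D2 line, 4000/well, cultured overnight at 30 C before dye loading.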
D3 arrestin ag – activates human D3 dopamine receptor beta-arrestin recruitment | shares compounds with D2 ag-1 | DiscoveRx D3 beta-arrestin cells, luminescence, 90 min | Potency, µM (top dose mostly 76.9 µM), without a hit: top-dose activation, usual class: activators | 2,300 tested, 4% active | AID 720506;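 also: potency is read from the fitted curve at half-maximal effect; 100% = dopamine control response; nearly all actives have a fitted effect of over 70% in size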
D2 ag-3 – counter-screen for D3 agonists: human D2 dopamine receptor agonism; 2,300 tested, 5.9% active; DiscoveRx PathHunter D2 beta-arrestin, luminescence, 90 min; response scale: percent relative to full dopamine signal; shares compounds with D2 ag-1; Potency, µM (doses to about 76.9 µM), inactives show top-dose activation, hits mostly activators; AID 720507; also: potency is read from the fitted curve at half-maximal effect; % of control where 0% means no effect; nearly all actives have a fitted effect of over 70% in size
* = called active by the depositor. Shown are actives, neighbours in structure and some others; about 2.5% of the full set was active somewhere. Unless noted, calls follow the shape of the dose curve; as a rule, active = well fitted curve in the direction sought with a large enough effect; inconclusive = small, poorly fitted or top-dose-only effect, or another doubt; inactive = no such curve, though single readings can be large; an effect the other way counts as inactive or inconclusive.

How did COc1ccc(OC)c(/C(C)=N/Nc2ccc(C(=O)O)cc2)c1 do in these assays?
D2 antag: -10.3; D2 ag-1: 0.1; D2 ag-2: -2.8; D2 PAM-1: -1.9; Apoferritin bind: 0.2%; D2 PAM-2: 7.0

Results for O=C(COc1ccccc1Cl)NNC(=O)Cn1[nH]c(=O)c2ccccc2c1=O ?
D2 antag: -0.4; D2 ag-1: -0.2; D2 ag-2: -2.8; D2 PAM-1: -0.9; D2 PAM-2: 9.2; D3 arrestin ag: -5.4%; D2 ag-3: -6.6%

Results for CCOC(=O)c1c(-c2ccc(Cl)cc2)csc1NC(=O)CNCc1ccco1 ?
D2 antag: 17.9; D2 ag-1: 51.3*; D2 ag-2: -0.7; D2 PAM-1: -6.0; Apoferritin bind: 2.2%; D2 PAM-2: -25.9; D3 arrestin ag: -4.2%; D2 ag-3: -0.8%

Results for CC(C)N1CCN(Cc2cccc(-c3ccco3)c2)CC1CCO (stereo unspecified) ?
D2 antag: 14.0; D2 ag-1: 0.0; D2 ag-2: 2.9; D2 PAM-1: -15.7; Apoferritin bind: 3.1%; D2 PAM-2: -3.2; D3 arrestin ag: -7.7%; D2 ag-3: -6.3%

How did Cc1ccc(S(=O)(=O)N2CCOCC2)cc1NC(=O)CNCc1ccccn1 do in these assays?
D2 antag: 32.7*; D2 ag-1: 51.6*; D2 ag-2: inconclusive; D2 PAM-1: -4.4; Apoferritin bind: -5.8%; D2 PAM-2: -12.4; D3 arrestin ag: 7.94µM*; D2 ag-3: inconclusive

How did O=C(c1ccco1)N1CCC(N2CCN(c3ccccc3)CC2)CC1 do in these assays?
D2 antag: 60.8*; D2 ag-1: 78.4*; D2 ag-2: 1.3; D2 PAM-1: -9.7; Apoferritin bind: 4.1%; D2 PAM-2: -20.9; D3 arrestin ag: inconclusive; D2 ag-3: 29.4%

How did COc1cc(CN2CCN(c3ccccc3F)CC2)c([N+](=O)[O-])cc1OC do in these assays?
D2 antag: 11.0; D2 ag-1: 36.5*; D2 ag-2: -0.1; D2 PAM-1: -4.3; Apoferritin bind: -14.8%; D2 PAM-2: -12.9; D3 arrestin ag: inconclusive; D2 ag-3: 27.3%

Results for CN(CC(=O)NNC(=O)CNC(=O)c1cccs1)S(=O)(=O)c1ccc(Cl)cc1 ?
D2 antag: 10.5; D2 ag-1: 41.8*; D2 ag-2: 1.6; D2 PAM-1: -27.7; D2 PAM-2: -4.4; D3 arrestin ag: -4.9%; D2 ag-3: 4.9%

What do the screens show for `COc1ccccc1CNCC(=O)Nc1cc(S(=O)(=O)N2CCCCCC2)ccc1Cl`?
D2 antag: 85.5*; D2 ag-1: -0.1; D2 ag-2: 0.7; D2 PAM-1: -20.9; Apoferritin bind: -8.1%; D2 PAM-2: -5.2; D3 arrestin ag: 23.2%; D2 ag-3: 29.7%

Results for COc1ccccc1CNCC(=O)Nc1cc(S(=O)(=O)N2CCOCC2)ccc1Cl ?
D2 antag: 84.8*; D2 ag-1: 18.8; D2 ag-2: 7.0; D2 PAM-1: -4.1; D2 PAM-2: -11.1; D3 arrestin ag: 18.6%; D2 ag-3: inconclusive

What do the screens show for `CCCCN1CCNC[C@@H]1c1ccccc1`?
D2 antag: -8.5; D2 ag-1: -0.4; D2 ag-2: -1.2; D2 PAM-1: -16.9; D2 PAM-2: 13.8; D3 arrestin ag: -3.7%; D2 ag-3: -3.1%

What do the screens show for `Cc1ccc(/C([O-])=C(/C(=S)NCc2ccccc2)[n+]2ccccc2)cc1[N+](=O)[O-]`?
D2 antag: 8.0; D2 ag-1: 31.3*; D2 ag-2: -3.7; D2 PAM-1: -3.8; Apoferritin bind: -20.8%; D2 PAM-2: -17.7; D3 arrestin ag: -14.8%; D2 ag-3: -7.1%

How did OCC1(CCc2ccccc2)CCN(Cc2ccccc2Cl)CC1 do in these assays?
D2 antag: -16.1; D2 ag-1: 0.3; D2 ag-2: -4.9; D2 PAM-1: -12.0; Apoferritin bind: -16.6%; D2 PAM-2: -27.4

Results for O=C(Nc1nnc(SCc2ccc(F)cc2)s1)C1CC(=O)N(c2ccc3c(c2)OCCO3)C1 (stereo unspecified) ?
D2 antag: -7.8; D2 ag-1: 42.6*; D2 ag-2: -1.6; D2 PAM-1: -2.1; Apoferritin bind: -14.2%; D2 PAM-2: -27.2; D3 arrestin ag: 8.0%; D2 ag-3: -3.8%

How did CC(C)Cc1ccc(S(=O)(=O)Nc2ccc3[nH]c(=O)[nH]c3c2)cc1 do in these assays?
D2 antag: 1.8; D2 ag-1: 0.0; D2 ag-2: -2.2; D2 PAM-1: -7.4; Apoferritin bind: 1.8%; D2 PAM-2: -1.3

Results for O=C(c1ccco1)N1CCN(CC(O)COc2ccc3oc4ccccc4c3c2)CC1 (stereo unspecified) ?
D2 antag: 39.9*; D2 ag-1: 49.6*; D2 ag-2: inconclusive; D2 PAM-1: 8.6; Apoferritin bind: inconclusive; D2 PAM-2: -18.6; D3 arrestin ag: 35.5µM*; D2 ag-3: 50.1µM*

Results for O=C(COc1ccc(Br)cc1)NNC(=O)c1ccc(-n2cncn2)c([N+](=O)[O-])c1 ?
D2 antag: 17.7; D2 ag-1: 0.1; D2 ag-2: -3.4; D2 PAM-1: 4.9; D2 PAM-2: 2.4; D3 arrestin ag: 29.4%; D2 ag-3: 2.2%

How did CCC(=O)Oc1ccc2c(=O)c(-c3ccc4ccccc4n3)c(CC)oc2c1C do in these assays?
D2 antag: -8.0; D2 ag-1: -0.7; D2 ag-2: 0.2; D2 PAM-1: 1.6; Apoferritin bind: 2.1%; D2 PAM-2: -1.7

What do the screens show for `Cn1nc(C(F)(F)F)c(C#N)c1N1CCN(c2ccccn2)CC1`?
D2 antag: -33.4; D2 ag-1: 11.4; D2 ag-2: -0.2; D2 PAM-1: -2.6; Apoferritin bind: -7.1%; D2 PAM-2: -0.9; D3 arrestin ag: 11.6%; D2 ag-3: 16.8%

Results for Cn1c(C(=O)NCCCN2CCN(c3ccccc3F)CC2)cc2c(=O)[nH]c3ccccc3c21 ?
D2 antag: 104.6*; D2 ag-1: 71.3*; D2 ag-2: inconclusive; D2 PAM-1: 14.3; Apoferritin bind: -8.1%; D2 PAM-2: -23.5; D3 arrestin ag: 9.6%; D2 ag-3: 29.1%

Results for COc1cccc(NC(=O)C2CCCN2S(=O)(=O)c2ccc3c(c2)C(C)(C)C(=O)N3C)c1 (stereo unspecified) ?
D2 antag: 3.0; D2 ag-1: -0.9; D2 ag-2: -3.0; D2 PAM-1: 7.9; Apoferritin bind: -6.4%; D2 PAM-2: 7.0

What do the screens show for `COc1cccc(NC(=O)CSc2nccn2-c2cccc(OC)c2)c1`?
D2 antag: -1.5; D2 ag-1: 1.3; D2 ag-2: -3.1; D2 PAM-1: -33.7; Apoferritin bind: -15.7%; D2 PAM-2: -16.5
